As a reminder, the inhibition is the change of the read-out against control, counted positive when it falls.

In assay [1] the target is RAC-alpha serine/threonine-protein kinase (Homo sapiens) (UniProt P31749). The note with it: at 0.1 µM.
Assay [2] has the same target. The settings on record: at 1 µM.
The target of assay [3] is RAC-beta serine/threonine-protein kinase (Homo sapiens) (UniProt P31751). The note with it: at 0.1 µM.
Assay [4] has the same target. The note with it: at 1 µM.
Assay [5] has as its target RAC-gamma serine/threonine-protein kinase (Homo sapiens) (UniProt Q9Y243). The note with it: at 0.1 µM.
The target is the same in assay [6]. The note with it: at 1 µM.
For assay [7], the target named is G protein-coupled receptor kinase 6 (Homo sapiens) (UniProt P43250). The settings on record: at 0.1 µM.
Assay [8] shares this target. The note with it: at 1 µM.
In assay [9] the target is T1, Rhodopsin kinase GRK7 (Homo sapiens) (UniProt Q8WTQ7).
T1 sequence (whole entry): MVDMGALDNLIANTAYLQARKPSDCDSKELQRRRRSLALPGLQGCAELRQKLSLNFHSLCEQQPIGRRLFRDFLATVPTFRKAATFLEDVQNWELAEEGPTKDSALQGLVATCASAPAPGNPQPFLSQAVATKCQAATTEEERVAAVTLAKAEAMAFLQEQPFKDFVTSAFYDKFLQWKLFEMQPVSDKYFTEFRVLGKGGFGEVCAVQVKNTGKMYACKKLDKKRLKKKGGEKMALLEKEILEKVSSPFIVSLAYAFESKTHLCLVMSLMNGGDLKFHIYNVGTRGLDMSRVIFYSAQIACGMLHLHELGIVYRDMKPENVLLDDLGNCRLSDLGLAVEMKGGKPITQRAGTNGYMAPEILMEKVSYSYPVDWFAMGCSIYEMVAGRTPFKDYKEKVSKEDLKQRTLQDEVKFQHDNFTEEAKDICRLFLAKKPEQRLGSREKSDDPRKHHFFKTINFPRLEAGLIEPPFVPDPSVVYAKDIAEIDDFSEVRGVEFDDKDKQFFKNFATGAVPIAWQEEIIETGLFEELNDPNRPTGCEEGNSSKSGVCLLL
The note with it: at 0.1 µM.

Assay [10] has as its target T1, Rhodopsin kinase GRK7 (Homo sapiens). The note with it: at 1 µM.
Assay [11] addresses Serine/threonine-protein kinase MRCK alpha (Homo sapiens) (UniProt Q5VT25). The note with it: at 0.1 µM.
Assay [12] has the same target. The settings on record: at 1 µM.
The target in assay [13] is Serine/threonine-protein kinase MRCK beta (Homo sapiens) (UniProt Q9Y5S2). The note with it: at 0.1 µM.
Assay [14] has the same target. The note with it: at 1 µM.
Assay [15] has as its target Ribosomal protein S6 kinase alpha-5 (Homo sapiens) (UniProt O75582). The note with it: at 0.1 µM.
Assay [16] shares this target. The settings on record: at 1 µM.
Assay [17] addresses Ribosomal protein S6 kinase alpha-4 (Homo sapiens) (UniProt O75676). The settings on record: at 0.1 µM.
For assay [18] the target is unchanged. The settings on record: at 1 µM.
The target of assay [19] is Ribosomal protein S6 kinase beta-1 (Homo sapiens) (UniProt P23443). The settings on record: at 0.1 µM.
Assay [20] shares this target. The settings on record: at 1 µM.

Chain of Serine/threonine-protein kinase MRCK beta (Homo sapiens) (Q9Y5S2 whole entry): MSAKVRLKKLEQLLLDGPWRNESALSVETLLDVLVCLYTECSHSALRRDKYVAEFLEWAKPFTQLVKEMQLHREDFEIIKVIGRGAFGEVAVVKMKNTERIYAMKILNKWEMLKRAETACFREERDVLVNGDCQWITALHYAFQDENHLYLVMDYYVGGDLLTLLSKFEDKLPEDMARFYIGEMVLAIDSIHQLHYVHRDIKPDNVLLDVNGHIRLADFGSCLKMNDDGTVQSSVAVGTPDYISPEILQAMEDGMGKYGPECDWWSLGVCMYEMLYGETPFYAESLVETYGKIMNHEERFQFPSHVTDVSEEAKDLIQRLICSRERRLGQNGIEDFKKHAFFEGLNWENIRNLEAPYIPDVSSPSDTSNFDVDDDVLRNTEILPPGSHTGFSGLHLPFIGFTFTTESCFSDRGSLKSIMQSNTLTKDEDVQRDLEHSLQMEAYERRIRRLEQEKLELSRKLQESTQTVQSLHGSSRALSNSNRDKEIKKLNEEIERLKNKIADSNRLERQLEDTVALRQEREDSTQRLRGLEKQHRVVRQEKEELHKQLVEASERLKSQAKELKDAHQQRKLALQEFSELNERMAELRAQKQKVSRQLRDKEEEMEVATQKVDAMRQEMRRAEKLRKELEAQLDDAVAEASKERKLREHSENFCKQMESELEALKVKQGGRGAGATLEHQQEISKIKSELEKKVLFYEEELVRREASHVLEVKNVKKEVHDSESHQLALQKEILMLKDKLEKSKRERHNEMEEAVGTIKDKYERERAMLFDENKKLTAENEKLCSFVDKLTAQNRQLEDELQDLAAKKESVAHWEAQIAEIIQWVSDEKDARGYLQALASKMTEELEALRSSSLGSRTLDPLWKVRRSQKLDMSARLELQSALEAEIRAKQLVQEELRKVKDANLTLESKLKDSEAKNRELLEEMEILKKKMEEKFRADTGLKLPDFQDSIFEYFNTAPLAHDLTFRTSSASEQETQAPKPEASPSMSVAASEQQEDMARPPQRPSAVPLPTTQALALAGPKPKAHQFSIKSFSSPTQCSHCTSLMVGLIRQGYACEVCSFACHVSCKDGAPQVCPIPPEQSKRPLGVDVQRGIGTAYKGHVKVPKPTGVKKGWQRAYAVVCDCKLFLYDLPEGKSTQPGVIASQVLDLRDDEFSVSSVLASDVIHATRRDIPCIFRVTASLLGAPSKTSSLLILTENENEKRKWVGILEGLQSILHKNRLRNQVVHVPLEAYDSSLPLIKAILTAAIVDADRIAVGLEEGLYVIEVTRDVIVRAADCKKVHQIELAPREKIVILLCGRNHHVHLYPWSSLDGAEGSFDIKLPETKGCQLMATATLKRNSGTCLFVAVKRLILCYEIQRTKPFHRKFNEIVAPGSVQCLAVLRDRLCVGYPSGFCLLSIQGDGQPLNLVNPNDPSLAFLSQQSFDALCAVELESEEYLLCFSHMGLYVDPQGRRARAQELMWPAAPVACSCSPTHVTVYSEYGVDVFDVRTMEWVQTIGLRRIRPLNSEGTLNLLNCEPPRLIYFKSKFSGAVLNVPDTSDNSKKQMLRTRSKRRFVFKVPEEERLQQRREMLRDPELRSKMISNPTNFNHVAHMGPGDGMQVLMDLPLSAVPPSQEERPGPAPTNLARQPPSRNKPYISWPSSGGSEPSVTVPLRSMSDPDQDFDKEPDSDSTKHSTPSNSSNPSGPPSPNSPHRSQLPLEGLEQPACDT
Chain of Ribosomal protein S6 kinase beta-1 (Homo sapiens) (P23443 whole entry, looked up): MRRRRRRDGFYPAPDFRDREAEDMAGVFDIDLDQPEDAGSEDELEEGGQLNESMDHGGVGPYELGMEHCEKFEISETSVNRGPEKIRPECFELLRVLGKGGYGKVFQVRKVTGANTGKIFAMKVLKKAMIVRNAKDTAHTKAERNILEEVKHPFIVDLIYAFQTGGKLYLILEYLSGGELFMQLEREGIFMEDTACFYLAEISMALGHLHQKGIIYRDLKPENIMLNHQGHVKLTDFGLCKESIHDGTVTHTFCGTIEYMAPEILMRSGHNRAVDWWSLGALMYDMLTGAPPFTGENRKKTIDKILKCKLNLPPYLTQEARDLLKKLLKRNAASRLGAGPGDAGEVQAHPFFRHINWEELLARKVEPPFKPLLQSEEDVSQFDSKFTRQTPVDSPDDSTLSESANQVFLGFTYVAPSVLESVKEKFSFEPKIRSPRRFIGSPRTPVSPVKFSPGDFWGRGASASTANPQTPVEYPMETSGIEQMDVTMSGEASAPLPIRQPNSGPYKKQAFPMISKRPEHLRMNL
Chain of Ribosomal protein S6 kinase alpha-4 (Homo sapiens) (O75676 whole entry, looked up): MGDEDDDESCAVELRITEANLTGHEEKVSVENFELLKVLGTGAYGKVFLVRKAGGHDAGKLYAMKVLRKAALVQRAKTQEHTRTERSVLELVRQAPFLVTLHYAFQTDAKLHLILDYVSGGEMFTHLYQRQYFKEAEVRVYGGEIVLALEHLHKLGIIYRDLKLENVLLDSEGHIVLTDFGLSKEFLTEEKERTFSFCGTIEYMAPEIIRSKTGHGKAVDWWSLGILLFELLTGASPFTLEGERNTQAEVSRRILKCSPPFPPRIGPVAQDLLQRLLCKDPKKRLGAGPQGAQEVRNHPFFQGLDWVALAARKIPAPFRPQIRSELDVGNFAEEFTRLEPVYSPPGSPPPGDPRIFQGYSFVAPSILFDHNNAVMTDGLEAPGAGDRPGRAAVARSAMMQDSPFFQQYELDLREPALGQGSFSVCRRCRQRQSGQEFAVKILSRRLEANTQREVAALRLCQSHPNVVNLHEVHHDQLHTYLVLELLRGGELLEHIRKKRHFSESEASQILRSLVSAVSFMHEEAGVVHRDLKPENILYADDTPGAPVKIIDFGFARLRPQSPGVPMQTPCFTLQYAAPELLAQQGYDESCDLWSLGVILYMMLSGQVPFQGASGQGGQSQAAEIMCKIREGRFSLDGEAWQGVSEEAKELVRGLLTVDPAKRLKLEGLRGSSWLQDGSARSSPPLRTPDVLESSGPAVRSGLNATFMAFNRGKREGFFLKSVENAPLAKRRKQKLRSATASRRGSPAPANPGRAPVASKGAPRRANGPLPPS
Chain of Serine/threonine-protein kinase MRCK alpha (Homo sapiens) (Q5VT25 whole entry): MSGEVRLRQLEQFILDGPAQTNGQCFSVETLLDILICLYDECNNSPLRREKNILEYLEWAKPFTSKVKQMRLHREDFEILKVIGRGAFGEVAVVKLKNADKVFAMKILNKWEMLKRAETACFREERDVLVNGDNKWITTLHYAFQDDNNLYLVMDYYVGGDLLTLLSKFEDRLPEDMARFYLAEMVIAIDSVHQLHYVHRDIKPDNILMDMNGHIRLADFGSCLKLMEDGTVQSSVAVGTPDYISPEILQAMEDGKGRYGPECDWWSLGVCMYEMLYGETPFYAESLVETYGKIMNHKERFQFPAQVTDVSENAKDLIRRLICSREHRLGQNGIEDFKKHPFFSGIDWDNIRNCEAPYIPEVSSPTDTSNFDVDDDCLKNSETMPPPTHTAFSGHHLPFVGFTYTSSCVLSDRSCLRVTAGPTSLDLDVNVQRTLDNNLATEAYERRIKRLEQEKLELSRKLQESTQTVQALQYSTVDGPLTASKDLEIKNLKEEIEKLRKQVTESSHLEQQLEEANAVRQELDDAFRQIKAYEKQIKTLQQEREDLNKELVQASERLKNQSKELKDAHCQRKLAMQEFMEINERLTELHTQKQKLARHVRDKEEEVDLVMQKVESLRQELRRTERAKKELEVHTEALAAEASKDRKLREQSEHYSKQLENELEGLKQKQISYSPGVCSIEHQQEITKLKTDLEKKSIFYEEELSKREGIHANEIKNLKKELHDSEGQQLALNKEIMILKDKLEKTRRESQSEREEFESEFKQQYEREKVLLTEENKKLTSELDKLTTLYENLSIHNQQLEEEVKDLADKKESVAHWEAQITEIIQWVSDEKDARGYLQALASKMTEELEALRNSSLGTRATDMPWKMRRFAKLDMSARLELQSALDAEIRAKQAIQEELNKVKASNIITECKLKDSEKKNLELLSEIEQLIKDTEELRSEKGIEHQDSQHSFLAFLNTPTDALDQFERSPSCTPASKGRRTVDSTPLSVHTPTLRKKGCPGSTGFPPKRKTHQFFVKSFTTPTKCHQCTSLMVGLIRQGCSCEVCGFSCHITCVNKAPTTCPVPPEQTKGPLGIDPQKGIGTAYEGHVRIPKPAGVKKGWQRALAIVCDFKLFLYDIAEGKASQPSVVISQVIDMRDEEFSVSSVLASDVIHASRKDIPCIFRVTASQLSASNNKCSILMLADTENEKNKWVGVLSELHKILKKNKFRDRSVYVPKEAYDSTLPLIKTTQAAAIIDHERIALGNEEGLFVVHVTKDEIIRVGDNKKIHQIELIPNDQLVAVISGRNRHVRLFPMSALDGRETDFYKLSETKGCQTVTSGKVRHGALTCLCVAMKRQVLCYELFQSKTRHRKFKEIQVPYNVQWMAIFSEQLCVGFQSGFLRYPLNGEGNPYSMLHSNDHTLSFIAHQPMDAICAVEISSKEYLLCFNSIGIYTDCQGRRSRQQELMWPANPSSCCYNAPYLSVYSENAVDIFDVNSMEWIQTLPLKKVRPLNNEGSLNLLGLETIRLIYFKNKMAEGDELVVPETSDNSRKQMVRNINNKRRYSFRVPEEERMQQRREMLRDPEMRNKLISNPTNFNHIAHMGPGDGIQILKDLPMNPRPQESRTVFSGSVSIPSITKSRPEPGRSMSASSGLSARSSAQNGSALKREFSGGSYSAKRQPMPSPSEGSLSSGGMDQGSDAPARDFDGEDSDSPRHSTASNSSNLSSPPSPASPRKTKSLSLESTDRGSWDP

`CCc1ccc(Oc2nccc(-c3c(-c4ccc(F)cc4)ncn3C3CCNCC3)n2)cc1`: the inhibition is 2.02% in assay [1]; 3.72% in assay [2]; 2.05% in [3]; 3.62% in [4]; 2.08% in assay [5]; 11.5% in [6]. The inhibition in [7] turned out to be 3.46%; in [8], 4.51%; in [9], 6.57%; in [10], 7.25%; in assay [11] it was 10%; in assay [12] it was 12%. Further, the inhibition came to 0.41% in assay [13]; 4.65% in [14]; 2.63% in assay [15]; 4.23% in [16]; 3.19% in [17]; 5.69% in [18]. Besides, the inhibition in assay [19] was found to be 1.57%; in assay [20], 5.93%.
As for `COc1cc(N2CCN(C(C)C)CC2)ccc1Nc1nc(Nc2ccc(F)cc2C(=O)NC[C@@H](O)CO)c2cc[nH]c2n1`, the inhibition in [1] is -3.58%; in [2], -2.63%; in [3], 0.2%; in assay [4], -1.3%; in assay [5] it was -2.3%; in assay [6] it was -1.37%. For the same compound, the inhibition in assay [7] was 9.59%; in assay [8], 13%; in assay [9], 5.2%; in assay [10], 13.3%; in [11], -0.84%; in assay [12], 3.26%. Besides, the inhibition was -0.21% in assay [13]; -1.04% in [14]; 2.19% in [15]; 2.99% in assay [16]; 3.14% in [17]; 4.18% in assay [18]. The inhibition in assay [19] came out at 1.29%; in assay [20], 2.5%.
`NS(=O)(=O)c1ccc(N/N=C2\C(=O)Nc3ccc(-c4cnco4)cc32)cc1`: the inhibition in assay [1] was -3.71%; in assay [2] it was -3.3%; in assay [3], -3.63%; in [4] it was -1.8%; in [5] it was -3.1%; in assay [6] it was -0.96%. The inhibition in [7] was -0.25%; in assay [8] it was 2.71%; in assay [9], 8.59%; in assay [10], 7.29%; in [11], 0.37%; in assay [12], 8.38%. Besides, the inhibition in [13] is 0.26%; in [14], 6.65%; in assay [15], -1.59%; in assay [16], -0.36%; in assay [17], 0.74%; in assay [18], 3.26%. Moreover, the inhibition worked out at 0.79% in [19] and 6.58% in [20].
For `NC(=O)c1cc(-c2ccncc2)cc(-c2ccccc2)c1N`, the inhibition is 0.73% in [1]; 0.01% in [2]; 1.93% in assay [3]; 2.56% in assay [4]; 0.25% in assay [5]; 3.46% in assay [6]. Further, the inhibition in [7] is 3.52%; in assay [8] it was 3.56%; in [9], 5.22%; in [10], 9.17%; in assay [11], 0.84%; in [12], -0.04%. In addition, the inhibition was 1.07% in [13]; 2.4% in assay [14]; -1.53% in [15]; 0.93% in assay [16]; 2.32% in assay [17]; 3.43% in assay [18]. Further, the inhibition in assay [19] came out at 3.54%; in [20], 2.1%.
In the case of `C[C@@H](Oc1cc(-n2cnc3ccc(OCC4CCN(C)CC4)cc32)sc1C(N)=O)c1ccccc1Cl`, the inhibition in [1] was found to be 0.75%; in [2] it was 0.38%; in assay [3], 1.73%; in assay [4] it was 2.79%; in assay [5] it was 0.98%; in [6] it was 3.81%. Besides, the inhibition worked out at 4.28% in assay [7]; 9.48% in [8]; 10.8% in assay [9]; 9.71% in assay [10]; 3.98% in assay [11]; 9.1% in assay [12]. Also, the inhibition in [13] came to 1.18%; in assay [14], 1.35%; in [15], 4.97%; in assay [16], 7.75%; in assay [17], 3.23%; in [18], 7.58%. The inhibition in assay [19] is 2.88%; in assay [20], 6.79%.
For `COc1cc(C)c(N(C)C(=O)CN(C)C)cc1Nc1nc(Nc2cccc(F)c2C(N)=O)c2cc[nH]c2n1`, the inhibition was -1.91% in assay [1]; -1.8% in assay [2]; -3.1% in assay [3]; -2.1% in assay [4]; -2.47% in assay [5]; -1.39% in [6]. The inhibition in assay [7] is 3.68%; in assay [8], 17.8%; in assay [9], -0.46%; in [10], -6.16%; in [11], 0.58%; in [12], 0.78%. Moreover, the inhibition came out at 1.08% in assay [13]; 1.21% in assay [14]; 1.09% in [15]; 0.49% in assay [16]; 1.07% in assay [17]; 2.79% in assay [18]. The inhibition in assay [19] was found to be 2.18%; in assay [20], 1.42%.
`Cc1ccc(NC(=O)c2ccoc2)cc1-c1ccc(C(=O)NCC2CC2)cc1`: the inhibition is 0.37% in [1]; 0.55% in assay [2]; 0.88% in [3]; 1.23% in [4]; 0.72% in assay [5]; 1.87% in assay [6]. Besides, the inhibition is -0.54% in assay [7]; 1.27% in [8]; 3.35% in assay [9]; -1.36% in assay [10]; -2.51% in [11]; -2.81% in [12]. For the same compound, the inhibition is -0.56% in assay [13]; -1.77% in assay [14]; 0.76% in assay [15]; -1.39% in [16]; 1.78% in assay [17]; -0.44% in [18]. For the same compound, the inhibition in [19] was -0.57%; in assay [20] it was -1.48%.

The record behind these values is ChEMBL document CHEMBL1961873, “Compounds: GSK PKIS; Assays: Nanosyn kinase panel” (2012).
